PubChem BioAssay (NCATS)
Results filed as inconclusive are left out. A call without a number means that no potency is given here. Values without a mark were called inactive. The source made the active and inactive calls. Unless noted, the call rests on the fitted dose curve.

Columns and labels:
[1] = qHTS for Inhibitors of the Functional Ribonucleoprotein Complex (vRNP) of Lassa (LASV) Arenavirus: LASV Primary Screen - GLuc reporter signal (AID 1347082; calls by dose curve; tested in HEK293 reporter line; further: series mostly up to about 57 µM; nearly all actives have a fitted effect of over 60% in size)
[2] = qHTS for Inhibitors of the Functional Ribonucleoprotein Complex (vRNP) of Lassa (LASV) Arenavirus: Viability assay - alamar blue signal for LASV Primary Screen (AID 1347083; calls by dose curve; tested in HEK293 reporter line; further: series mostly up to about 57 µM; nearly all actives have a fitted effect of over 80% in size)
[3] = qHTS for Inhibitors of the Functional Ribonucleoprotein Complex (vRNP) of Lymphocytic Choriomeningitis Arenaviruses (LCMV): Viability assay - alamar blue signal for LCMV Primary Screen (AID 1347085; calls by dose curve; tested in HEK293 reporter line; further: nearly all actives have a fitted effect of over 80% in size; further: potency means the concentration at half of the fitted maximal effect; on activity change, negative = lower viability: series mostly up to about 57 µM)
[4] = biological target: Nucleoprotein (Lymphocytic choriomeningitis virus (strain Armstrong)) (UniProt P09992); assay: qHTS for Inhibitors of the Functional Ribonucleoprotein Complex (vRNP) of Lymphocytic Choriomeningitis Arenaviruses (LCMV): LCMV Primary Screen - GLuc reporter signal (AID 1347086); further: series mostly up to about 57 µM; nearly all actives have a fitted effect of over 70% in size
[5] = qHTS of pediatric cancer cell lines to identify multiple opportunities for drug repurposing: Primary screen for SK-N-MC cells (AID 1347093; active means well fitted curve in the direction sought with a large enough effect; an effect the other way counts as inactive or inconclusive; further: potency means the concentration at half of the fitted maximal effect)
How it was run: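 Metabolically active cells were quantified by ATP-dependent luminescence (CellTiter-Glo, 15 min at room temperature) following 48 h treatment. Cells had been plated at 500-1,000 per well and settled for 5 h beforehand.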

[6] = qHTS of pediatric cancer cell lines to identify multiple opportunities for drug repurposing: Primary screen for BT-37 cells (AID 1347094; active means well fitted curve in the direction sought with a large enough effect; an effect the other way counts as inactive or inconclusive; further: potency means the concentration at half of the fitted maximal effect)
How it was run: (§1)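 Primary screen of approved and investigational compounds on cells in growth media at 37 degrees C, 5% CO2. MIPE set at 11-point and NPC set at 8-point dilutions; viability scored by ATP-based luminescence at 48 hours.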

[7] = qHTS of pediatric cancer cell lines to identify multiple opportunities for drug repurposing: Primary screen for Saos-2 cells (AID 1347097; active means well fitted curve in the direction sought with a large enough effect; an effect the other way counts as inactive or inconclusive; further: nearly all actives have a fitted effect of over 40% in size; further: potency means the concentration at half of the fitted maximal effect)
How it was run: as §1

[8] = qHTS of pediatric cancer cell lines to identify multiple opportunities for drug repurposing: Primary screen for SK-N-SH cells (AID 1347098; active means well fitted curve in the direction sought with a large enough effect; an effect the other way counts as inactive or inconclusive; further: nearly all actives have a fitted effect of over 65% in size; further: potency means the concentration at half of the fitted maximal effect)
How it was run: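 Cells (500-1,000/well) rested 5 h, then received compounds for 48 h; metabolically active cells were measured by CellTiter-Glo luminescence. Final concentrations spanned up to 46 µM (MIPE, 11-point) or 0.59 nM-46 µM (NPC, 8-point) in primary screens, 11-point in follow-ups.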

[9] = qHTS of pediatric cancer cell lines to identify multiple opportunities for drug repurposing: Primary screen for TC32 cells (AID 1347089; active means well fitted curve in the direction sought with a large enough effect; an effect the other way counts as inactive or inconclusive; further: nearly all actives have a fitted effect of over 60% in size)
How it was run: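 TC32 cells, 500-1,000/well in growth medium, compound-treated 48 h at 37 °C; viability from CellTiter-Glo luminescence. Primary screen: MIPE 11-point (0.78 nM–46 µM final), NPC 8-point (0.59 nM–46 µM final); confirmatory at 11-point dilutions.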

[10] = qHTS of pediatric cancer cell lines to identify multiple opportunities for drug repurposing: Primary screen for SJ-GBM2 cells (AID 1347091; active means well fitted curve in the direction sought with a large enough effect; an effect the other way counts as inactive or inconclusive)
How it was run: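 Eight- or eleven-point concentration series, 48 h treatment at 37 degrees C in growth media; readout CellTiter-Glo luminescence. Potency and efficacy were taken from the concentration-response curves.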

[11] = qHTS of pediatric cancer cell lines to identify multiple opportunities for drug repurposing: Primary screen for A673 cells (AID 1347092; active means well fitted curve in the direction sought with a large enough effect; an effect the other way counts as inactive or inconclusive; further: nearly all actives have a fitted effect of over 45% in size)
How it was run: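 A673 cells (500-1,000 cells/well) were treated 48 hours at 37 degrees C with compounds at 11-point (0.78 nM to 46 µM) or 8-point (0.59 nM to 46 µM) dilutions. Viability read by CellTiter-Glo luminescence; concentration-response curves fitted.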

[12] = qHTS of pediatric cancer cell lines to identify multiple opportunities for drug repurposing: Primary screen for NB-EBc1 cells (AID 1347095; active means well fitted curve in the direction sought with a large enough effect; an effect the other way counts as inactive or inconclusive)
How it was run: as §1

[13] = qHTS of pediatric cancer cell lines to identify multiple opportunities for drug repurposing: Primary screen for U-2 OS cells (AID 1347096; active means well fitted curve in the direction sought with a large enough effect; an effect the other way counts as inactive or inconclusive; further: nearly all actives have a fitted effect of over 50% in size)
How it was run: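 Cells (500-1,000/well) in growth media were settled 5 h at 37 degrees C, then given compounds for 48 h. Viability was read as CellTiter-Glo luminescence. Primary runs used MIPE at 11 points (0.78 nM-46 µM) and NPC at 8 points (0.59 nM-46 µM); follow-ups used 11 points.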

[14] = qHTS of pediatric cancer cell lines to identify multiple opportunities for drug repurposing: Primary screen for NB1643 cells (AID 1347099; active means well fitted curve in the direction sought with a large enough effect; an effect the other way counts as inactive or inconclusive; further: nearly all actives have a fitted effect of over 50% in size)
How it was run: as §1

Chain of Nucleoprotein (Lymphocytic choriomeningitis virus (strain Armstrong)) (P09992 whole entry, looked up): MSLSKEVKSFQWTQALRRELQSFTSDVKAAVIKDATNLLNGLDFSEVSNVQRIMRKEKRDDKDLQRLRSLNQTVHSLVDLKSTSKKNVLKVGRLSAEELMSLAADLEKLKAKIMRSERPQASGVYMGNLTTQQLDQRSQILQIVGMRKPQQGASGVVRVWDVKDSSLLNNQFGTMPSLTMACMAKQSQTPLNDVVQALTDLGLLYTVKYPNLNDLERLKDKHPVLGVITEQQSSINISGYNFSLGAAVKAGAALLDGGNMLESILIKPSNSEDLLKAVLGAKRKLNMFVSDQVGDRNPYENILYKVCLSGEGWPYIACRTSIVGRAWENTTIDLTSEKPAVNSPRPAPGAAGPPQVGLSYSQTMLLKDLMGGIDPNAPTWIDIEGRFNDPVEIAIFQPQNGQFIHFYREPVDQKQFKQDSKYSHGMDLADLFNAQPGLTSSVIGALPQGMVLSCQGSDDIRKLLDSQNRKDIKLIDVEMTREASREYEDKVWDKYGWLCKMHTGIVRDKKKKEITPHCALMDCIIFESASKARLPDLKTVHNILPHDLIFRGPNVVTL

**Q.** With `COc1ccc(CCC(C)=O)cc1` as the compound, how does the Potency [1] read?
**A.** inactive

**Q.** And the Potency [2]?
**A.** inactive

**Q.** What about the Potency [3] of the same compound?
**A.** inactive

**Q.** What about the Potency [4] of the same compound?
**A.** inactive

**Q.** With `CN1CCN(c2cc3c(nn2)Oc2ccccc2N3C)CC1` as the compound, how does the Potency [1] read?
**A.** inactive

**Q.** What about the Potency [2] of the same compound?
**A.** inactive

**Q.** What about the Potency [3] of the same compound?
**A.** inactive

**Q.** What about the Potency [4] of the same compound?
**A.** inactive

**Q.** For `CN1[C@@H]2CC[C@H]1CC(NC(=O)n1c(=O)[nH]c3ccccc31)C2` (some centres undefined), which Potency [1] is on record?
**A.** inactive

**Q.** And the Potency [2]?
**A.** inactive

**Q.** And the Potency [3]?
**A.** inactive

**Q.** What about the Potency [4] of the same compound?
**A.** inactive

**Q.** Which Potency [1] does the source give for `CCCCCCCCCCCC[N+](C)(C)CCOc1ccccc1` here?
**A.** inactive

**Q.** And the Potency [2]?
**A.** inactive

**Q.** And the Potency [3]?
**A.** inactive

**Q.** And the Potency [4]?
**A.** inactive

**Q.** And the Potency [5]?
**A.** 6.68 µM (active)

**Q.** And the Potency [6]?
**A.** 30.9 µM (active)

**Q.** And the Potency [7]?
**A.** 13.3 µM (active)

**Q.** And the Potency [8]?
**A.** 13.7 µM (active)

**Q.** With `N/C(=N\N=C\c1ccc(Cl)cc1)N/N=C/c1ccc(Cl)cc1` as the compound, how does the Potency [1] read?
**A.** inactive

**Q.** And the Potency [2]?
**A.** inactive

**Q.** What about the Potency [3] of the same compound?
**A.** inactive

**Q.** And the Potency [4]?
**A.** inactive

**Q.** For `O=C(O)/C=C/c1ccc(Cn2ccnc2)cc1`, which Potency [1] is on record?
**A.** inactive

**Q.** What about the Potency [2] of the same compound?
**A.** inactive

**Q.** And the Potency [3]?
**A.** inactive

**Q.** What about the Potency [4] of the same compound?
**A.** inactive

**Q.** Which results are given for `CCCCN(CCCC)CCC(O)c1cc2c(Cl)cc(Cl)cc2c2cc(C(F)(F)F)ccc12` (centres undefined)?
**A.** Potency [1]: inactive; Potency [2]: inactive; Potency [3]: inactive; Potency [4]: inactive

**Q.** Which Potency [1] does the source give for `CN1CCN(c2cc3c(cc2F)c(=O)c(C(=O)O)cn3-c2ccc(F)cc2)CC1` here?
**A.** inactive

**Q.** What about the Potency [2] of the same compound?
**A.** inactive

**Q.** And the Potency [3]?
**A.** inactive

**Q.** What about the Potency [4] of the same compound?
**A.** inactive

**Q.** Which results are given for `C1CCC(C(CC2CCCCN2)C2CCCCC2)CC1` (centres undefined)?
**A.** Potency [1]: inactive; Potency [2]: inactive; Potency [3]: inactive; Potency [4]: inactive

**Q.** Which Potency [1] does the source give for `Brc1c(NC2=NCCN2)ccc2nccnc12` here?
**A.** inactive

**Q.** And the Potency [2]?
**A.** inactive

**Q.** What about the Potency [3] of the same compound?
**A.** inactive

**Q.** And the Potency [4]?
**A.** inactive

**Q.** What does the source list for `CCCCC1C(=O)NC(=O)N(C2CCCCC2)C1=O` (centres undefined)?
**A.** Potency [1]: inactive; Potency [2]: inactive; Potency [3]: inactive; Potency [4]: inactive; Potency [9]: inactive; Potency [10]: inactive; Potency [11]: inactive; Potency [5]: inactive; Potency [6]: inactive; Potency [12]: inactive; Potency [13]: inactive; Potency [7]: inactive; Potency [8]: inactive; Potency [14]: inactive

**Q.** Which activity change, negative = inhibition [1] does the source give for `O=c1[nH]c(=O)c2[nH]c(=O)[nH]c2[nH]1` here?
**A.** -5.36% [at 11.5 µM]

**Q.** What about the activity change, negative = reduced viability [2] of the same compound?
**A.** 13.2% [at 11.5 µM]

**Q.** What about the activity change, negative = lower viability [3] of the same compound?
**A.** -14.6% [at 11.5 µM]

**Q.** What about the activity change, negative = inhibition [4] of the same compound?
**A.** 20.2% [at 11.5 µM]

**Q.** Which results are given for `CC(=O)/C=C/C=C1/C2CCC(C2)C1(C)C` (centres undefined)?
**A.** Potency [1]: inactive; Potency [2]: inactive; Potency [3]: inactive; Potency [4]: inactive

**Q.** Which Potency [1] does the source give for `Cc1ccc(S(=O)(=O)NC(=O)NC2CCCC2)cc1` here?
**A.** inactive

**Q.** And the Potency [2]?
**A.** inactive

**Q.** And the Potency [3]?
**A.** inactive

**Q.** What about the Potency [4] of the same compound?
**A.** inactive

**Q.** With `Cc1ccc(N(CC2=NCCN2)c2cccc(O)c2)cc1` as the compound, how does the Potency [1] read?
**A.** inactive

**Q.** And the Potency [2]?
**A.** inactive

**Q.** And the Potency [3]?
**A.** inactive

**Q.** What about the Potency [4] of the same compound?
**A.** inactive

**Q.** For `C[N+](C)(C)CCCCCCCCCC[N+](C)(C)C`, which Potency [1] is on record?
**A.** inactive

**Q.** And the Potency [2]?
**A.** inactive

**Q.** What about the Potency [3] of the same compound?
**A.** inactive

**Q.** What about the Potency [4] of the same compound?
**A.** inactive

**Q.** With `OC[C@@H](O)[C@@H](O)[C@H](O)[C@H](O)CO` as the compound, how does the Potency [1] read?
**A.** inactive

**Q.** What about the Potency [2] of the same compound?
**A.** inactive

**Q.** And the Potency [3]?
**A.** inactive

**Q.** What about the Potency [4] of the same compound?
**A.** inactive

**Q.** With `O=C1C(c2[nH]c3ccccc3c2O)=Nc2ccccc21` as the compound, how does the Potency [1] read?
**A.** inactive

**Q.** What about the Potency [2] of the same compound?
**A.** inactive

**Q.** And the Potency [3]?
**A.** inactive

**Q.** And the Potency [4]?
**A.** inactive

**Q.** With `COc1ccc(OC(=O)N(CC(=O)O)Cc2ccc(OCCc3nc(-c4ccccc4)oc3C)cc2)cc1` as the compound, how does the Potency [1] read?
**A.** inactive

**Q.** And the Potency [3]?
**A.** inactive

**Q.** What about the Potency [4] of the same compound?
**A.** inactive

**Q.** Which Potency [1] does the source give for `CCOC(=O)OC(C)OC1=C(C(=O)Nc2ccccn2)N(C)S(=O)(=O)c2ccccc21` (centres undefined) here?
**A.** inactive

**Q.** What about the Potency [2] of the same compound?
**A.** inactive

**Q.** And the Potency [4]?
**A.** inactive

**Q.** Which Potency [1] does the source give for `C=C[C@@]1(C)CC(=O)[C@]2(O)[C@@]3(C)[C@@H](O)CCC(C)(C)[C@@H]3[C@H](O)[C@H](OC(C)=O)[C@@]2(C)O1` here?
**A.** inactive

**Q.** And the Potency [2]?
**A.** inactive

**Q.** What about the Potency [4] of the same compound?
**A.** inactive

**Q.** Which Potency [1] does the source give for `CN(C)CCN(Cc1ccc(Cl)cc1)c1ccccn1` here?
**A.** inactive

**Q.** What about the Potency [3] of the same compound?
**A.** inactive

**Q.** And the Potency [4]?
**A.** inactive

**Q.** With `CCCOc1ccc2nc(NC(=O)OC)[nH]c2c1` as the compound, how does the Potency [1] read?
**A.** inactive

**Q.** And the Potency [3]?
**A.** 0.0172 µM (active)

**Q.** And the Potency [4]?
**A.** inactive

**Q.** With `CC/C(=C(/CC)c1ccc(O)cc1)c1ccc(O)cc1` as the compound, how does the Potency [1] read?
**A.** inactive

**Q.** And the Potency [3]?
**A.** inactive

**Q.** Which Potency [1] does the source give for `CN1CCC(Nc2ncc3ncnc(Nc4ccc(F)c(Cl)c4)c3n2)CC1` here?
**A.** inactive

**Q.** What about the Potency [3] of the same compound?
**A.** inactive

**Q.** And the Potency [4]?
**A.** inactive

**Q.** With `COC(=O)C1=C(C)NC(C)=C(C(=O)OCCCN2CCC(c3ccccc3)(c3ccccc3)CC2)C1c1cccc([N+](=O)[O-])c1` (centres undefined) as the compound, how does the Potency [1] read?
**A.** inactive

**Q.** What about the Potency [2] of the same compound?
**A.** inactive

**Q.** What about the Potency [4] of the same compound?
**A.** inactive
